The values below come from PubChem BioAssay (NCI).

A short description of experiment [1]: NCI Yeast Anticancer Drug Screen. Data for the rad50 strain (AID 155).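 Further: 0% = growth of vehicle-only cultures of the same strain.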 The settings on record: S. cerevisiae rad50 strain growth inhibition, stronger effect = higher value. An outline of the steps: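 A DNA repair-deficient yeast mutant serves as the test organism; compound-induced growth inhibition is calculated against vehicle-treated cells.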
A short description of experiment [2]: NCI Yeast Anticancer Drug Screen. Data for the mec2-1 strain (AID 157). The settings on record: S. cerevisiae mec2-1 strain, stronger effect = higher value. An outline of the steps:
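Each compound was tested on mec2-1 yeast, a strain altered in DNA damage repair or cell cycle control. Growth inhibition is reported relative to vehicle.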

A short description of experiment [3]: NCI Yeast Anticancer Drug Screen. Data for the sgs1 mgt1 strain (AID 161).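 Further: 0% = growth of cultures given vehicle only.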 The settings on record: S. cerevisiae sgs1 mgt1 strain, stronger effect = higher value. An outline of the steps: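 Test agents were incubated with a DNA-repair-mutant yeast strain. Growth was then read and compared against vehicle-treated controls.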
Experiment [4] is described as follows: NCI Yeast Anticancer Drug Screen. Data for the cln2 rad14 strain (AID 165).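 Further: 0% = growth equal to vehicle treated cultures.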 The settings on record: S. cerevisiae cln2 rad14 strain, stronger effect = higher value. An outline of the steps:
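Test compounds were added to cln2 rad14 yeast cultures; inhibition of growth was then determined by comparison with vehicle treatment.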

Experiment [5] in a line: NCI Yeast Anticancer Drug Screen. Data for the bub3 strain (AID 167). The settings on record: S. cerevisiae bub3 mutant strain, stronger effect = higher value. An outline of the steps: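 Inhibition values come from growth of compound-treated mutant yeast normalised to vehicle-treated controls.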
Experiment [6] in a line: NCI Yeast Anticancer Drug Screen. Data for the mlh1 rad18 strain (AID 175). The settings on record: S. cerevisiae mlh1 rad18 strain growth inhibition, stronger effect = higher value. The procedure, abridged:
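Inhibition values reflect reduced growth of mutant yeast versus vehicle-treated controls following compound exposure; the mutations affect DNA damage repair.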

The mark [7] stands for this setting: at 5.0 µM (retest, dose inferred, filed as 0.5).
Where [8] appears, read: at 50.0 µM (retest, dose inferred, filed as 5.0).

SMILES strings stand for the structures. Several values for one entry are separate records, joined by “and”; a condition that tells them apart may be missing. Identical values can stand only once. About 79,000 compounds went through this panel and 15% of them were active in at least one assay; those are over-represented in the sample as a whole. A structure can be active in one record and inactive in another. Activity calls are given as the source filed them. No stated cut-off is given here; in the data, active means growth inhibition above about 70%; inactive means the rest.

On to `CN(C)/C=C1\CCc2ccc([N+](=O)[O-])cc2C1=O`, for which the growth inhibition is 19% (inactive) in experiment [1] (setting [7]); 21% (inactive) in experiment [1] (setting [8]); 6.9% (inactive) in experiment [1] (at 50.0 µM); 17% (inactive) in experiment [2] (setting [7]); 25% (inactive) in experiment [2] (setting [8]); 0.45% (inactive) in experiment [2] (at 50.0 µM). For the same compound, the growth inhibition in experiment [3] (setting [7]) is 24% (inactive); in experiment [3] (setting [8]) it was 29% (inactive); in experiment [3] (at 50.0 µM), 16.4% (inactive); in experiment [4] (setting [7]), 31% (inactive); in experiment [4] (setting [8]), 17% (inactive); in experiment [4] (at 50.0 µM), 12.1% (inactive). For the same compound, the growth inhibition is 26% (inactive) in experiment [5] (setting [7]); 19% (inactive) in experiment [5] (setting [8]); 21.4% (inactive) in experiment [5] (at 50.0 µM); 29% (inactive) in experiment [6] (setting [7]); 35% (inactive) in experiment [6] (setting [8]); -28.4% (inactive) in experiment [6] (at 50.0 µM).

For `O=C1c2ccccc2C(=O)c2cc(S(=O)(=O)O)ccc21`, the growth inhibition was 3% (inactive) in experiment [1] (setting [7]); 27% (inactive) in experiment [1] (setting [8]); 73% (active) and 25.7% (inactive) in experiment [1] (at 50.0 µM); 1% (inactive) in experiment [2] (setting [7]); 26% (inactive) in experiment [2] (setting [8]); 36.2% (inactive) and 36.1% (inactive) in experiment [2] (at 50.0 µM). For the same compound, the growth inhibition in experiment [3] (setting [7]) is 6% (inactive); in experiment [3] (setting [8]), 42% (inactive); in experiment [3] (at 50.0 µM), 67.7% (inactive) and 37% (inactive); in experiment [4] (setting [7]), 6% (inactive); in experiment [4] (setting [8]), 30% (inactive); in experiment [4] (at 50.0 µM), -26.8% (inactive) and 9.95% (inactive). Also, the growth inhibition in experiment [5] (setting [7]) is 0% (inactive); in experiment [5] (setting [8]), 22% (inactive); in experiment [5] (at 50.0 µM), 67.3% (inactive) and 44.7% (inactive); in experiment [6] (setting [7]) it was 7% (inactive); in experiment [6] (setting [8]) it was 41% (inactive); in experiment [6] (at 50.0 µM), 77.7% (active) and 19.6% (inactive).

`CC(C)Oc1ccc(Nc2ccccc2)cc1`: the growth inhibition in experiment [1] (setting [7]) is -2% (inactive); in experiment [1] (setting [8]), 61% (inactive); in experiment [1] (at 50.0 µM), -1.65% (inactive) and 37% (inactive); in experiment [2] (setting [7]) it was -9% (inactive); in experiment [2] (setting [8]), 15% (inactive); in experiment [2] (at 50.0 µM), -2.9% (inactive) and 50.2% (inactive). In addition, the growth inhibition in experiment [3] (setting [7]) is -1% (inactive); in experiment [3] (setting [8]), 43% (inactive); in experiment [3] (at 50.0 µM) it was -8.3% (inactive) and 56.8% (inactive); in experiment [4] (setting [7]), 0% (inactive); in experiment [4] (setting [8]) it was -18% (inactive); in experiment [4] (at 50.0 µM) it was -21.6% (inactive) and 36.1% (inactive). The growth inhibition in experiment [5] (setting [7]) was 42% (inactive); in experiment [5] (setting [8]), 62% (inactive); in experiment [5] (at 50.0 µM), -16.4% (inactive) and 33.5% (inactive); in experiment [6] (setting [7]), -4% (inactive); in experiment [6] (setting [8]), 20% (inactive); in experiment [6] (at 50.0 µM) it was -9.65% (inactive) and 40.1% (inactive).

For the compound `[N-]=[N+]=NC(=O)Nc1cccc(C(F)(F)F)c1`, the growth inhibition was 8% (inactive) in experiment [1] (setting [7]); 99% (active) in experiment [1] (setting [8]); 99% (active) in experiment [1] (at 50.0 µM); -1% (inactive) in experiment [2] (setting [7]); 99% (active) in experiment [2] (setting [8]); 99% (active) in experiment [2] (at 50.0 µM). For the same compound, the growth inhibition in experiment [3] (setting [7]) was 2% (inactive); in experiment [3] (setting [8]), 99% (active); in experiment [3] (at 50.0 µM), 98.5% (active); in experiment [4] (setting [7]), -3% (inactive); in experiment [4] (setting [8]), 99% (active); in experiment [4] (at 50.0 µM), 97.8% (active). The growth inhibition in experiment [5] (setting [7]) is 14% (inactive); in experiment [5] (setting [8]), 98% (active); in experiment [5] (at 50.0 µM), 98.5% (active); in experiment [6] (setting [7]) it was 8% (inactive); in experiment [6] (setting [8]), 98% (active); in experiment [6] (at 50.0 µM), 98.8% (active).

In the case of `COc1ccc(/C=C/NC=O)cc1`, the growth inhibition in experiment [1] (setting [7]) was -2% (inactive); in experiment [1] (setting [8]), -1% (inactive); in experiment [1] (at 50.0 µM) it was -17.2% (inactive); in experiment [2] (setting [7]) it was -3% (inactive); in experiment [2] (setting [8]), 0% (inactive); in experiment [2] (at 50.0 µM) it was 0.35% (inactive). Moreover, the growth inhibition in experiment [3] (setting [7]) was -2% (inactive); in experiment [3] (setting [8]), -1% (inactive); in experiment [3] (at 50.0 µM) it was -9.6% (inactive); in experiment [4] (setting [7]), -2% (inactive); in experiment [4] (setting [8]), 4% (inactive); in experiment [4] (at 50.0 µM), -8.25% (inactive). Also, the growth inhibition in experiment [5] (setting [7]) is 1% (inactive); in experiment [5] (setting [8]) it was 6% (inactive); in experiment [5] (at 50.0 µM), 19.8% (inactive); in experiment [6] (setting [7]) it was -3% (inactive); in experiment [6] (setting [8]) it was -2% (inactive); in experiment [6] (at 50.0 µM), 28.9% (inactive).

In the case of `CCCCCCCCCCCCCCCCOP(=O)(O)OP(=O)(O)OCC1OC(n2ccc(N)nc2=O)C(O)C1O` (stereo unspecified), the growth inhibition is 97% (active) in experiment [1] (setting [7]); 97% (active) in experiment [1] (setting [8]); -2% (inactive) and 81.4% (active) in experiment [1] (at 50.0 µM); 98% (active) in experiment [2] (setting [7]); 98% (active) in experiment [2] (setting [8]); -2.65% (inactive) and 89.8% (active) in experiment [2] (at 50.0 µM). The growth inhibition in experiment [3] (setting [7]) is 98% (active); in experiment [3] (setting [8]) it was 98% (active); in experiment [3] (at 50.0 µM), 55% (inactive) and 87.5% (active); in experiment [4] (setting [7]) it was 92% (active); in experiment [4] (setting [8]), 90% (active); in experiment [4] (at 50.0 µM), 9.5% (inactive) and 84.7% (active). The growth inhibition in experiment [5] (setting [7]) was 98% (active); in experiment [5] (setting [8]), 98% (active); in experiment [5] (at 50.0 µM), -9.4% (inactive) and 84.5% (active); in experiment [6] (setting [7]), 94% (active); in experiment [6] (setting [8]), 95% (active); in experiment [6] (at 50.0 µM), 33% (inactive) and 90.5% (active).

On to `CC(=O)Oc1cccc2cccnc12`, for which the growth inhibition was 99% (active) in experiment [1] (setting [7]); 99% (active) in experiment [1] (setting [8]); 99.2% (active) in experiment [1] (at 50.0 µM); 91% (active) in experiment [2] (setting [7]); 100% (active) in experiment [2] (setting [8]); 99.3% (active) in experiment [2] (at 50.0 µM). Moreover, the growth inhibition in experiment [3] (setting [7]) was 98% (active); in experiment [3] (setting [8]), 100% (active); in experiment [3] (at 50.0 µM), 89.2% (active); in experiment [4] (setting [7]), 88% (active); in experiment [4] (setting [8]) it was 99% (active); in experiment [4] (at 50.0 µM) it was 98.8% (active). The growth inhibition in experiment [5] (setting [7]) was 98% (active); in experiment [5] (setting [8]) it was 100% (active); in experiment [5] (at 50.0 µM) it was 99.2% (active); in experiment [6] (setting [7]), 96% (active); in experiment [6] (setting [8]), 99% (active); in experiment [6] (at 50.0 µM), 98.1% (active).
